# Results from PubChem BioAssay AID1566 (Sanford-Burnham Center for Chemical Genomics, 2009).
# The whole screen tested about 290,000 compounds, of which about 1,800 (0.62%) were called active. Rule as the data show it: active = inhibition above about 50%; inactive = the rest. The sample as a whole holds a higher share of actives than the screen did.
# Assay: inhibition of NOD2-driven NF-kB reporter – cell-based, luminescence, uHTS, HEK293 (AID 1566)
# Conditions: HEK293 NOD2/NF-kB luciferase reporter, at 4 µM, stronger effect = higher value
row,SMILES,inhibition
1,COc1ccc(/C=N/N2C(=O)CSC2=S)cc1,-23.8% (inactive)
2,CC(C)c1ccc(NC(=O)c2ccccc2NC(=O)C2CC=CCC2C(=O)O)cc1 (stereo not given),-9.6% (inactive)
3,CCCCC(CC)CNC(=O)c1cc2ccccc2c(=O)o1 (stereo not given),9.7% (inactive)
4,COc1ccc(C(=O)Nc2cc(OC)c(Cl)cc2OC)cc1,4.7% (inactive)
5,C#CCOc1c(Cl)cc(/C=C2/C(=O)ON=C2C)cc1OC,6.6% (inactive)
6,S=C(Nc1cc(Cl)ccc1Cl)Nn1cnnc1,16.1% (inactive)
7,Cc1occc1-c1nnc(SCC(=O)O)n1-c1ccccc1,-13.8% (inactive)
8,c1cc[n+](CCCC[n+]2ccccc2)cc1,7.6% (inactive)
9,COc1ccc(/C=N/NC(=O)c2ccoc2C)cc1COc1ccc(Cl)cc1,-42% (inactive)
10,CCN=C1S/C(=C\c2ccc(-c3cccc(C(=O)O)c3)o2)C(=O)N1CC,-81.2% (inactive)
11,OCCCCCNc1ncnc2ccccc12,40.1% (inactive)
12,COCc1cc(=O)[nH]c(Nc2nc3ccc(C)cc3o2)n1,62.8% (active)
13,[O-][N+]1=C2CCC/C(=N\O)C2=NC12CCCCC2,-8.9% (inactive)
14,Cc1ccccc1NC(=O)c1sc2nc(N3CCOCC3)c3c(c2c1N)CCCC3,23.1% (inactive)
15,O=C(/C=C\Nc1ccccn1)c1ccccc1,-121% (inactive)
16,CC(C)(C)c1ccc(-n2ncc3c2CCCC3NC(=O)CCN2CCCC2=O)cc1 (stereo not given),57.1% (active)
17,CCOC(=O)C1=C(c2ccccc2)O/C(=C(/C(=O)OC)C(F)(F)F)S1,5.4% (inactive)
18,CC(=O)Oc1cccc(N2C(=O)C3CC=CCC3C2=O)c1 (stereo not given),2.7% (inactive)
19,COc1ccccc1N1CCN(C(=O)CSc2nnc3c4ccccc4n(CC(=O)O)c3n2)CC1,9.3% (inactive)
20,CCCSc1nnc(-c2c[nH]c3ccccc23)n1CC,-33.8% (inactive)
21,O=c1c2ccccc2cnn1CCOc1ccccc1,60.4% (active)
22,COc1cc(OC)c(OC)cc1CN1CCN(Cc2ccc(C(F)(F)F)cc2)CC1,5.4% (inactive)
23,O=C(OCCCN1CCOCC1)c1ccc(O)c(O)c1,11.1% (inactive)
24,Fc1cccc(NC(=S)NCCc2ccccc2)c1,10% (inactive)
25,Cc1ccc(S(=O)(=O)NC(=O)c2cc(C)n(-c3ccccc3)c2C)cc1,13.4% (inactive)
